According to PubChem BioAssay (EPA / NIEHS):
Calls of active or inactive are those of the source. How the source made its calls: active means hit-call score of the fitted dose curve at least 0.9, where 1 is the maximum; inactive means score below 0.9.

Test: CCTE_Padilla_ZF_Score.Craniofacial: CCTE's 144 Hour Post-fertilization zebrafish Assay Score for Craniofacial Malformation, Padilla Lab (AID 2284405)
Description: CCTE_Padilla_ZF_Phenotype_Score is a whole embryo, multiplexed assay using zebrafish ova exposed for 144 hours post fertilization on a 96-well plate.CCTE_Padilla_ZF_Score.Craniofacial is one of one assay component(s) measured or calculated from the CCTE_Padilla_ZF_Phenotype_Score assay. It is designed to make measurements of zebrafish development as detected with brightfield microscopy of developing zebrafish embryos.Data from the assay component CCTE_Padilla_ZF_Score.Craniofacial was analyzed into 1 assay endpoints. This assay endpoint, CCTE_Padilla_ZF_Score.Craniofacial, was analyzed in the positive analysis fitting direction relative to DMSO as the negative control and baseline of activity. Using a type of viability reporter, gain-of-signal activity can be used to understand changes in developmentals as they relate to the whole embryo. To generalize the intended target to other relatable targets, this assay endpoint is annotated to the zebrafish development intended target family, where the subfamily is craniofacial morphogenesis.
Zebrafish husbandry: Wild type adult zebrafish (Danio rerio; undefined outbred stock obtained from Aquatic Research Organisms, Hampton, NH, 03842) were housed in an AAALAC-approved animal facility at 28C with a 14:10 h light: dark cycle (lights on at 08:30 h). Adult fish (2-3 females per male; density = 15-20 adults per tank) were kept in one of several 9-liter (L) flow-through colony tanks (Aquaneering Inc., San Diego, CA). All adults in a colony tank were placed in a 2 L (static) breeding tank (Aquatic Habitats, Apopka, FL) one hour prior to light onset. Typically, adults from two to three colony tanks were mated on the same day. Two hours after light onset the adults were returned to the colony tank. All embryos were gathered from each breeder tank, pooled, and placed in a 28C water bath for 2 h, followed by two washes with 0.06% bleach (v/v) in 10% Hanks' Balanced Salt Solution (13.7 mM NaCl 0.54 mM KCl, 25 uM Na2HPO4, 130 uM CaCl2 100 um MgSO4 and 420 um NaHCO3,), hereafter referred to as Hanks' solution, for 5 min in order to remove any residual bacteria or fungi. Immediately following washing, the embryos were examined, and healthy embryos were separated from dead or unfertilized eggs and moved into fresh Hanks'. Chemical exposures: Zebrafish embryos were exposed in 96-well plates. Between 6- and 8-hours post fertilization (hpf), healthy embryos (with chorions) were transferred, one embryo per well, into 96 well (0.5 mL) microtiter plates (Cell Culture-Treated, Flat-Bottom Microplate 96 well [Corning Costar, Kennebunk, ME; Cat 09-761-145]) filled with 200 uL of Hanks' solution. A random number generator was used to assign the order in which the rows of embryos were plated in 96 well plates each week. After plating, the embryos were dosed with 0.8 uL of the chemical dosing solution then immediately sealed with AlumaSeal II (Excel Scientific Inc, Victorville, CA) to prevent volatilization of the chemicals, and then placed in a leakproof secondary container. These containers were placed in an incubator maintained on a 14:10 h light: dark cycle at 26C for rearing. On 5 dpf, live larvae were gently moved out of the plate with test chemicals and into a new 96 well mesh plate (Millipore Corp., Bedford, MA) with just the Hanks' solution. Once within the mesh well plate, the animals were rinsed with 400 uL of fresh Hanks' three times, and then the plates were covered with a non-adhesive material (Microseal A, BioRad, Hercules, CA), plate lid added, and then plate sides wrapped in Parafilm (PM992, Bermis Company, Neenah, WI), and returned to the incubator. […]

Row | SMILES | outcome
1 | C=CC(F)(F)C(F)(F)C(F)(F)C(F)(F)F | inactive
2 | O=CC(F)(F)C(F)(F)C(F)(F)F | inactive
3 | O=C(CC(=O)C(F)(F)C(F)(F)C(F)(F)F)c1cccs1 | inactive
4 | O=C(O)CCC(F)(F)C(F)(F)C(F)(F)C(F)(F)C(F)(F)C(F)(F)F | inactive
5 | O=C(O)C(F)(F)OC(F)(F)C(F)(F)OC(F)(F)C(F)(F)OC(F)(F)C(F)(F)C(F)(F)C(F)(F)F | inactive
6 | NC(C(F)(F)F)C(F)(F)F | inactive
7 | O=P(O)(O)CCC(F)(F)C(F)(F)C(F)(F)C(F)(F)C(F)(F)C(F)(F)F | inactive
8 | O=P(O)(O)CCC(F)(F)C(F)(F)C(F)(F)C(F)(F)C(F)(F)C(F)(F)C(F)(F)C(F)(F)F | inactive
9 | O=C(F)C(F)(F)C(F)(F)C(F)(F)C(=O)F | inactive
10 | FC(F)(F)N1C(F)(F)C(F)(F)OC(F)(F)C1(F)F | inactive
11 | COC(=O)C(F)(F)C(F)(F)C(F)(F)C(F)(F)C(F)(F)F | inactive
12 | O=C1OC(=O)C(F)(F)C1(F)F | inactive
13 | FC(F)=C(F)C(F)(F)C(F)(F)C(F)(F)C(F)F | inactive
14 | FC(F)(F)C1(F)C(F)(F)C(F)(F)C(F)(F)C1(F)F | inactive
15 | FC1(F)C=CC(F)(F)C1(F)F | inactive
16 | C=CC(=O)OCCC(F)(F)C(F)(F)C(F)(F)C(F)(F)C(F)(F)C(F)(F)C(F)(F)C(F)(F)F | inactive
17 | O=CC(F)(F)C(F)(F)C(F)(F)C(F)F | inactive
18 | O=C(O)CCC(F)(F)C(F)(F)C(F)(F)C(F)(F)C(F)(F)F | inactive
19 | FCOC(C(F)(F)F)C(F)(F)F | inactive
20 | O=C(OC(=O)C(F)(F)C(F)(F)F)C(F)(F)C(F)(F)F | inactive
21 | FC(F)(F)C1(F)C(F)(F)C(F)(F)C(F)(F)C(F)(C(F)(F)F)C1(F)F (centres undefined) | inactive
22 | OCC(F)(F)C(F)(F)C(F)(F)C(F)(F)C(F)(F)C(F)(F)C(F)(F)C(F)(F)C(F)(F)C(F)(F)C(F)(F)F | inactive
23 | CN(CCO)S(=O)(=O)C(F)(F)C(F)(F)C(F)(F)C(F)(F)C(F)(F)C(F)(F)C(F)(F)C(F)(F)F | inactive
24 | FC(OC(F)(F)C(F)(F)C(F)(F)F)C(F)(F)F (centres undefined) | inactive
